Values joined by “and” are separate entries in the source; they are usually repeats but may differ in a detail not shown here. Equal entries are not always repeated. About 79,000 compounds went through this panel and 15% of them were active in at least one assay; those are over-represented in the sample as a whole. Active and inactive are the calls of the source. No stated cut-off is given here; in the data, active means growth inhibition above about 70%; inactive means the rest.
Experiments:
[1] = NCI Yeast Anticancer Drug Screen. Data for the rad50 strain (AID 155);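 further: 0% = growth of vehicle-only cultures of the same strain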; settings: S. cerevisiae rad50 strain growth inhibition, active compounds read high; at 50.0 µM unless noted
In short: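 Growth of the mutant yeast was measured after compound exposure and referenced to vehicle-treated cultures.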

[2] = NCI Yeast Anticancer Drug Screen. Data for the mec2-1 strain (AID 157); settings: S. cerevisiae mec2-1 strain, active compounds read high; at 50.0 µM unless noted
In short: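 Using mec2-1 yeast: add compound, measure growth, express inhibition versus vehicle-treated cultures.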

[3] = NCI Yeast Anticancer Drug Screen. Data for the sgs1 mgt1 strain (AID 161);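 further: 0% = growth of cultures given vehicle only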; settings: S. cerevisiae sgs1 mgt1 strain, active compounds read high; at 50.0 µM unless noted
In short: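 Yeast cells carrying a defined DNA-repair defect were exposed to test compounds. Growth inhibition was measured relative to vehicle-treated controls.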

[4] = NCI Yeast Anticancer Drug Screen. Data for the cln2 rad14 strain (AID 165);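 further: 0% = growth equal to vehicle treated cultures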; settings: S. cerevisiae cln2 rad14 strain, active compounds read high; at 50.0 µM unless noted
In short: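 Yeast strain cln2 rad14, bearing defects in cell cycle control and DNA repair, serves as the test system; values reflect growth inhibition compared with vehicle.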

[5] = NCI Yeast Anticancer Drug Screen. Data for the bub3 strain (AID 167); settings: S. cerevisiae bub3 mutant strain, active compounds read high; at 50.0 µM unless noted
In short: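 Whole-cell yeast assay. The mutant strain was incubated with compounds, and growth inhibition was determined by comparison with vehicle-treated cells.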

[6] = NCI Yeast Anticancer Drug Screen. Data for the mlh1 rad18 strain (AID 175); settings: S. cerevisiae mlh1 rad18 strain growth inhibition, active compounds read high; at 50.0 µM unless noted
In short: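 Steps: expose repair-defective yeast to compound; measure growth; express inhibition against vehicle-treated controls.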

Measured: growth inhibition

Cc1cc2nncn2c2ccccc12
inactive: [1] 9.15% | [2] -3.55% | [3] -2.9% | [4] -12.3% | [5] 1.2% | [6] 11.2%

O=C1OC(Oc2ccccc2)c2cc3c(cc21)OCO3 (stereo not drawn)
inactive: [1] 20.4% | [2] -6.05% | [3] 21.3% | [4] 20.6% | [5] 17.9% | [6] 29.5%

C=C1N(c2cc3ccccc3o2)C(=O)OC12CCCCC2
inactive: [1] -37.5% | [2] -2.2% | [3] -8% | [4] 8.8% | [5] -2.55% | [6] 18.9%

O=C1CC2c3ccccc3CCN2C2=C1CCC2 (stereo not drawn)
inactive: [1] 13.6% | [2] 13.1% | [3] -0.4% | [4] -16.2% | [5] 0.5% | [6] 18.7%

NC(N)=N/N=C(/c1ccccc1)c1ccc(O)cc1O
inactive: [1] 20.2% | [2] -15.7% | [3] -8.5% | [4] 9.7% | [5] -48.6% | [6] 14.5%

COc1cc2c(cc1OC)NC(=O)NC(Cc1ccc3c(c1)OCO3)CC2 (stereo not drawn)
inactive: [1] 20.6% | [2] 10.8% | [3] 13.8% | [4] -47% | [5] 22.3% | [6] 27.3%

CCCCCCCCCCSCC(=O)O
inactive: [1] -12.8% | [2] -24.6% | [3] -15.5% | [4] -3.3% | [5] -30.6% | [6] -29.5%

CCC(CC)NC(CC)COC(=O)c1ccc(N)cc1 (stereo not drawn)
inactive: [1] 8.4% | [2] -4.3% | [3] -0.05% | [4] -0.5% | [5] 5.8% | [6] -4.9%

CC1(C)COC2(CCCCC2)OC1
inactive: [1] 12.8% | [2] 4.4% | [3] -10.6% | [4] -30.1% | [5] -1.7% | [6] 8.95%

Oc1ccc(-c2nc(-c3cccnc3)c(-c3ccc(F)cc3)[nH]2)cc1
inactive: [1] 5.2% | [2] -13.7% | [3] 12.8% | [4] 8.55% | [5] 12.5% | [6] 57.8%

O=C1c2ccccc2C(=O)N1c1ccc(OCCN2CCCCC2)cc1
inactive: [1] 11.8% | [2] -1.7% | [3] 7.45% | [4] 37.5% | [5] -2.05% | [6] 18.4%

CC(C)(O)C#CC(C)(C)O
inactive: [1] 1.1% | [2] -7.7% | [3] -10.7% | [4] 0.25% | [5] 5.65% | [6] -11.7%

CN(C)c1cccc2c(S(=O)(=O)NCCCNCCN)cccc12
inactive: [1] 7.6% | [2] -18.4% | [3] -20.9% | [4] 24.4% | [5] -21.2% | [6] -6.6%

O=C(Cc1ccc([N+](=O)[O-])cc1)Nc1cccc(O)c1
inactive: [1] -4.85% | [2] 29.2% | [3] -4.9% | [4] -13.5% | [5] 47.4% | [6] 14.8%

O=[N+]([O-])c1ccccc1N1CCCCC1
inactive: [1] 23.9% | [2] 7.05% | [3] 14.9% | [4] 25.6% | [5] -4.05% | [6] 27.2%

c1cc(-c2ncc[nH]2)ccn1
inactive: [1] -6.9% | [2] -12.2% | [3] -4.25% | [4] -4.05% | [5] 6.1% | [6] -8.2%

CCOC(=O)c1sc(SC)nc1NC(=O)c1ccccc1
inactive: [1] -18.4% | [2] -9% | [3] -5.45% | [4] 3.2% | [5] -3.4% | [6] -33.2%

CNC(=O)N(CCCC(NC(C)=O)C(=O)NCc1ccccc1)Cc1ccccc1 (stereo not drawn)
inactive: [1] 16.1% | [2] 3.4% | [3] -7.95% | [4] 17.6% | [5] 8.5% | [6] 18.9%

O=c1c2cncnc2sc2nc3ccccc3n12
inactive: [1] 16.1% | [2] -9.55% | [3] 28.3% | [4] 11.9% | [5] 15.3% | [6] 23.4%

OC(c1ccc(Cl)cc1)c1ccccn1 (stereo not drawn)
inactive: [1] 1.7% | [2] -9% | [3] -7.3% | [4] -17% | [5] -18.9% | [6] -8.75%

O=C1N(C2CCCCC2)C(/C=C/c2ccccc2)C1(c1ccccc1)c1ccccc1 (stereo not drawn)
inactive: [1] 22.4% | [2] 0.25% | [3] 3.65% | [4] 19.6% | [5] -6.05% | [6] 4.7%

CC(C)(C)C(=O)/C(=C/C(=O)O)C(C)(C)C
inactive: [1] -0.1% | [2] 10.7% | [3] 1.25% | [4] 7.6% | [5] -0.9% | [6] -0.95%

C/C(CC(C)C)=N/O
inactive: [1] 3.75% and -12.1% | [2] -3.25% and -4.35% | [3] -17.5% and -5.85% | [4] -23.2% and -20.5% | [5] -0.4% and 3% | [6] 11.8% and 9.05%

O=C(NC1CCCCC1)/C(=C\c1ccccc1)NC(=O)c1ccccc1
inactive: [1] -26.8% | [2] -48.4% | [3] -28.6% | [4] 0.05% | [5] -6.8% | [6] -27.4%

NC(=S)N/N=C/c1ccc(N)cn1
inactive: [1] -4.2% | [2] 17% | [3] -0.5% | [4] 0.25% | [5] 8.15% | [6] -8.8%

CSCCSC
inactive: [1] 10.2% | [2] 4.6% | [3] -0.1% | [4] 13.4% | [5] 3.4% | [6] 3.65%

COC(=O)c1ccccc1NS(=O)(=O)c1ccc(Cl)cc1
active: [3] 75.7% | [5] 93% | [6] 82.2%
inactive: [1] 42.2% | [2] 66.1% | [4] 47.8%

CCc1cc(C)cc(O)c1
inactive: [1] -42.9% and 38% | [2] -40% and 4.6% | [3] -65.2% and -1.55% | [4] 0.45% and 7.15% | [5] -56% and 27.4% | [6] -29.9% and 12%

CC(=O)NC1(NC(C)=O)C2CC(C1Cc1ccccc1)C(C)(C)C2C (stereo not drawn)
inactive: [1] 4.75% | [2] -14.7% | [3] -18.6% | [4] -11.6% | [5] -43.5% | [6] -38.5%

COC(=O)C(Cc1ccccc1)C(=O)C(CC(=O)OC(C)(C)C)NC(=O)OC(C)(C)C (stereo not drawn)
inactive: [1] 14.7% | [2] 1.15% | [3] 17% | [4] 10.8% | [5] 22.1% | [6] -27.5%

Cc1cc(O)cc(C)c1O
inactive: [1] 7.05% | [2] 5.45% | [3] 2.8% | [4] -23.4% | [5] -0.3% | [6] -7.75%

CCCCCCCCN1C(=O)CCC1=O
inactive: [1] -1.45% | [2] -19.4% | [3] -6.3% | [4] 0.5% | [5] -14.9% | [6] -0.5%

C=CCC(O)CCCCC (stereo not drawn)
inactive: [1] -0.4% | [2] -22.8% | [3] 15.8% | [4] 20.7% | [5] -11.3% | [6] -23.4%

CC(CC(=O)Nc1ccccc1CC(c1c[nH]c2ccccc12)c1c[nH]c2ccccc12)C(=O)O (stereo not drawn)
inactive: [1] 0.6% | [2] -14.2% | [3] 3.4% | [4] -12.9% | [5] 6.7% | [6] 17.5%

NNC(=S)N/N=C/c1ccc([N+](=O)[O-])s1
inactive: [1] 9.2% | [2] -2.4% | [3] 24.1% | [4] -47.4% | [5] -19.8% | [6] 6.35%

CCOc1ccc(F)cc1
inactive: [1] 10.7% | [2] -13.5% | [3] 16.5% | [4] 22.6% | [5] 6.3% | [6] 25.9%

O=CC(=O)C(O)C(O)C(O)CO (stereo not drawn)
inactive: [1] 9.5% | [2] 22.9% | [3] 26.2% | [4] -0.05% | [5] -4.95% | [6] 19.4%

CCCCCCCCCC(=O)Oc1cccc2c1CC(C[Se]c1ccccc1)C(=O)O2 (stereo not drawn)
inactive: [1] 2.1% | [2] -0.3% | [3] -0.85% | [4] -3.05% | [5] -2.05% | [6] 5.7%
